Compound activity: PubChem BioAssay, several laboratories
aDG glyco act: activators of alpha-DG glycosylation, primary screen, uHTS, Pro5-aDG cells, AlphaScreen. hit rate 0.22% among 360,000. alpha-DG glycosylation AlphaScreen (IIH6); 0% Pro5, 100% B10-LARGE cell signal. activation, % at 10 µM;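 active = activation of at least 8% versus controls, or a plate z-score of at least 8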;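 also: Pro5 are CHO cells carrying HIG-tagged alpha-DG that lacks glycosylation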
GC-B act: human GC-B receptor activators, primary screen, HEK293 GC-B cells, cGMP TR-FRET, EC30 CNP | Atrial natriuretic peptide receptor 2 (Homo sapiens), P20594 | 0% at EC30 CNP, 100% saturating CNP | activation, % at 10 µM | hit rate 0.11% among 370,000 | AID 1920062, 2024;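 active = activation at 10 µM reaching about 35% in either raw or pattern-adjusted values, limit read from the data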
Dyrk1A ADPGlo: rat Dyrk1A kinase inhibitors, primary screen, biochemical, single point, plate reader; Dual specificity tyrosine-phosphorylation-regulated kinase 1A (Rattus norvegicus), Q63470; ADP-Glo luminescence, NFATc1 peptide; inhibition, % at 12.5 µM; hit rate 0.43% among 310,000; AID 504441, 2011; in the data active = inhibition above about 50%;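 also: plate controls were vehicle with enzyme for no effect and no enzyme for full effect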
HSF1 inhib: HSF1 inhibitors in luciferase reporter cells, primary screen, cell-based, NIH3T3, luminescence; NIH3T3-HGL HSE-luciferase, MG132-induced, luminescence 8 h; active compounds read low; activity change, negative = inhibition, % at 7.5 µM (by protocol); hit rate 0.77% among 300,000;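 active = more than half of replicate wells show activity change below -50%, luminescence cut by over half; inconclusive = some wells, but at most half, below -50%; inactive = no replicate well below -50%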;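 also: luciferase reports HSF-1 transcriptional activity via heat shock element; 0% = median of DMSO wells and -100% = zero luminescence signal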
HSF-1 act: HSF-1 activators, primary screen, NIH3T3-HGL cells, MG132 stress, luminescence, single point; NIH3T3-HGL HSF-1 luciferase reporter, 8 h; 100% = twice DMSO control signal; activation, % at 9 µM; hit rate 1.7% among 300,000;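 active = mean replicate activation of at least 50% with a set share of replicates each reaching 50%; inconclusive = only one of those two conditions met; inactive = mean below 50% and too few replicates reaching it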;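 also: 0% = median of the neutral control wells and 100% = twice that signal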
GC-A act: GC-A stimulated cGMP production enhancers – HEK293 GC-A cells, cGMP TR-FRET, EC30 ANP, primary screen; Atrial natriuretic peptide receptor 1 (Homo sapiens), P16066; activation, % at 10 µM; 0% at EC30 ANP, 100% saturating ANP; AID 1671463, 2021; hit rate 0.14% among 370,000; in the data active = activation above about 40%
Target sequence (P16066 whole entry, looked up): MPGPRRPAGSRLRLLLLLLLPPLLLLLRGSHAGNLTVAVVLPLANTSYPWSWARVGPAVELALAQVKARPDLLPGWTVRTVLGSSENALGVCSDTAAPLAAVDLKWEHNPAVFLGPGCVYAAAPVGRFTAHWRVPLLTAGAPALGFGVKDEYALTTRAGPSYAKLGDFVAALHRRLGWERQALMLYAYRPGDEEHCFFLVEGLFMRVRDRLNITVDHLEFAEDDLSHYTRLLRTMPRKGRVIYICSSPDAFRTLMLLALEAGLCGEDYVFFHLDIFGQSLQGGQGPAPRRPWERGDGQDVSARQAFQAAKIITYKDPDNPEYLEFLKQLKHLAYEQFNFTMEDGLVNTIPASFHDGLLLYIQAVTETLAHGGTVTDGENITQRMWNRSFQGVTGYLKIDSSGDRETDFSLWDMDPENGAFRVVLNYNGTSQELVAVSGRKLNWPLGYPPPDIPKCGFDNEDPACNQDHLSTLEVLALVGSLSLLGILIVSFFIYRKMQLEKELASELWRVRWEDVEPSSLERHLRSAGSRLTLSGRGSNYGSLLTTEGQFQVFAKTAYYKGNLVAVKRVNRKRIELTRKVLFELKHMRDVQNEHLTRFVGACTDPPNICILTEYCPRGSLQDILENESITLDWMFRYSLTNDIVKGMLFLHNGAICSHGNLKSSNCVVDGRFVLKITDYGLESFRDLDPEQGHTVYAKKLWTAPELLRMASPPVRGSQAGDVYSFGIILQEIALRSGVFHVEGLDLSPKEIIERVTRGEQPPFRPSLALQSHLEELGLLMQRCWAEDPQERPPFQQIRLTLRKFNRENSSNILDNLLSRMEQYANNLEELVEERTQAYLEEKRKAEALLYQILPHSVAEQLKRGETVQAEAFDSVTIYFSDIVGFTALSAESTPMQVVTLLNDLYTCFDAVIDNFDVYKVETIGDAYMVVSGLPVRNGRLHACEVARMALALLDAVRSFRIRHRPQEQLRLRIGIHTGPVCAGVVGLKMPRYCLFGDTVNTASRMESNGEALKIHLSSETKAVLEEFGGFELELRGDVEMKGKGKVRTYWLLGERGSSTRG
ADP-Glo artifact: ADP-Glo luciferase interference without Dyrk1A, dose response, artefact control for Dyrk1A inhibitor project, biochemical, luminescence, cherry-pick, set 02; AC50, µM (titrated, usually from 12 µM), without a hit: at the top dose activity change, negative = inhibition; AID 588348, 2011; ADP-Glo luciferase artifact assay, no Dyrk1A; 1,300 tested, under 10 active; shares compounds with Dyrk1A ADPGlo;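 active = fitted half-maximal dose AC50 no more than ten times the top valid tested dose, with luminescence dropping as dose rises; inconclusive = poor fit, or flat fit with 30 to 70% inhibition; inactive = the rest, signal increases included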
An asterisk follows results filed as active; ? = inconclusive; . = no result shown. Only some compounds are listed: those with a hit (about 2.5% of all), similar ones and a draw of the others.

SMILES	aDG glyco act	GC-B act	Dyrk1A ADPGlo	HSF1 inhib	HSF-1 act	GC-A act	ADP-Glo artifact
COC(=O)c1sccc1NC(=O)Nc1ccccc1C	-0.3	-5.5	5.0	.	.	-2.6	.
Cc1ccc2nc(C)c(C(=O)N/N=C/c3cccc([N+](=O)[O-])c3)cc2c1	0.5	-4.3	.	7.5	25.6	14.7	.
N#Cc1nc(-c2cccs2)oc1NCc1ccccc1Cl	0.0	5.6	50.5*	-3.5	-2.7	9.3	10.9%
COc1ccc2c(c1)CCc1c-2n[nH]c1C(=O)O	1.9	5.0	58.6*	.	.	-0.5	14.0%
COc1cccc(Nc2nc(-c3ccc(O)cc3)cs2)c1	0.1	0.2	54.2*	2.0	38.5	-1.2	10.3%
Cn1c(=O)[nH]c2cc3ccccc3cc21	0.4	1.1	51.9*	-7.3	8.9	2.1	10.1%
CCCCC(=O)Nc1ccc(C(=O)NCCc2ccccc2)cc1	0.1	-1.8	5.3	2.5	26.1	1.3	.
CC1(C)CC(=O)C2=C(C1)Nc1ccccc1NC2c1cccnc1 (stereo unspecified)	-0.6	3.6	0.4	-8.8	-25.4	-0.7	.
COc1ccc2[nH]c(C(=O)N/N=C/c3ccccc3OC)cc2c1	-0.2	-7.7	63.4*	11.8	1.4	-2.3	9.8%
COc1ccc(NC(=S)N(CCO)Cc2ccccc2)cc1	-0.1	.	-1.1	6.1	1.6	.	.
Cc1ccccc1CC1(CO)CCCN(C(=O)c2cc(Cl)ccc2F)C1 (stereo unspecified)	0.6	0.0	-3.1	5.2	2.5	0.8	.
CC1CCc2c(C(=O)Nc3cccc(-c4nn[nH]n4)c3)csc2C1 (stereo unspecified)	-0.3	-1.5	67.4*	2.2	-1.8	0.1	9.7%
Oc1cccc2c(-c3nn[nH]n3)ccnc12	-0.1	-2.2	69.5*	.	.	1.6	11.7%
CN1CCN(CCNC(=O)c2cc3c(=O)n(C)c4ccccc4c3n2C)CC1	0.3	-0.7	56.8*	7.2	7.6	4.2	15.4%
O=C(NCc1cccc(Cl)c1)C1CCN(S(=O)(=O)c2ccc(F)cc2)CC1	0.0	0.0	-3.4	7.2	2.8	3.4	.
O=C1C(Nc2ccc(O)cc2)=C/C(=N/S(=O)(=O)c2cccs2)c2ccccc21	-0.7	-10.1	70.2*	-92.9*	-94.0	-14.8	3.9%
CCCCCCCCCCCCN1[C@@H](CC(=O)OC)c2cc(C(F)(F)F)ccc2S1(=O)=O	0.4	5.2	53.3*	-6.5	-11.6	-0.3	12.5%
O=C(CC1C(=O)NCCN1C/C=C/c1ccccc1)NCCCC1CCCC1 (stereo unspecified)	-0.3	2.0	0.8	3.0	6.0	-0.8	.
CC(=O)c1nc2ccccc2n1S(=O)(=O)c1ccc(Cl)cc1	0.1	1.9	83.2*	-5.5	1.3	0.2	6.6%
CC1CCc2nc(NC(=O)CN3CCN(Cc4ccc5c(c4)OCO5)CC3)sc2C1 (stereo unspecified)	-0.1	-2.4	55.2*	-1.2	10.4	-0.9	9.1%
COCCOC(=O)c1c(C)n(C)c2ccc(OC(=O)c3ccccc3F)cc12	0.0	-0.5	-0.5	-3.6	-1.6	7.2	.
O=S(=O)(Nc1cccnc1)c1cccc(C(F)(F)F)c1	-0.4	3.5	-2.0	-0.7	2.4	0.9	.
CCCC(C)c1nnc(NC(=O)COc2ccc3c(c2)OCO3)s1 (stereo unspecified)	-0.2	-2.1	3.1	8.9	30.7	5.1	.
